Reference: PubChem BioAssay
Several values for one entry are separate records, joined by “and”; a condition that tells them apart may be missing. Identical values can stand only once. Records with an inconclusive call do not appear. Where a structure was tested more than once in an assay, its records may differ in their call. Activity calls are given as the source filed them. Unless noted, no cut-off is given here; in the data, nearly all actives have AC50 up to about 26 µM.

Assays:
[1] = system: Aerobactin synthetase IucA (Klebsiella pneumoniae); assay: IucA aerobactin synthetase inhibitors, biochemical, Tocris library, absorbance (AID 1345561; call rule not given here;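 note: 100% = enzyme without compound and 0% = no enzyme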); conditions: purified IucA enzyme assay, absorbance (OD) read-out; stronger effect = lower value;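 tested at 8 µM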
[2] = growth inhibition of DIPG glioma cells, dose response, cell-based, SU-DIPG-XVII, MIPE5.0, CellTiter-Glo, qHTS (AID 1347060); conditions: SU-DIPG-XVII viability, CellTiter-Glo ATP luminescence;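 for AC50: cells exposed to compound for 48 hours before viability readout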
[3] = growth inhibition of DIPG glioma cells, dose response, cell-based, SU-DIPG-XIII, MIPE4.0, CellTiter-Glo, qHTS (AID 1347061; cut-off not given, nearly all actives have AC50 up to about 37 µM;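 note: cells exposed to compound for 48 hours before readout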); conditions: SU-DIPG-XIII viability, CellTiter-Glo ATP luminescence
[4] = growth inhibition of DIPG glioma cells, dose response, cell-based, SU-DIPG-IV, MIPE4.0, CellTiter-Glo, qHTS (AID 1347063; cut-off not given, nearly all actives have AC50 up to about 30 µM;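 note: compound exposure lasted 48 hours before the viability readout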); conditions: SU-DIPG-IV viability, CellTiter-Glo ATP luminescence
[5] = growth inhibition of DIPG glioma cells, dose response, cell-based, SU-DIPG-XIII, MIPE5.0, CellTiter-Glo, qHTS (AID 1347064; cut-off not given, nearly all actives have AC50 up to about 23 µM;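 for AC50: cells exposed to compound for 48 hours before the viability read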); conditions: SU-DIPG-XIII viability, CellTiter-Glo ATP luminescence
[6] = JHH-DIPG-1 glioma cell viability, MIPE5.0 library, CellTiter-Glo luminescence, qHTS (AID 1347067); conditions: JHH-DIPG-1 glioma viability, CellTiter-Glo ATP luminescence;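 note: cells exposed to compound for 48 hours before readout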
[7] = SU-DIPG-XXV glioma cell viability, MIPE5.0 library, qHTS (AID 1347068; cut-off not given, nearly all actives have IC50 up to about 30 µM;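 for IC50: cells exposed to compound for 48 hours before viability readout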)
[8] = target: ATP-dependent translocase ABCB1 (Homo sapiens) (UniProt P08183); assay: MDR1 (ABCB1) efflux transporter inhibition, cell-based (AID 377; in the data active = fluorescence slope change above about 50%); conditions: MDR1-expressing cells, fluorescent substrate accumulation slope; stronger effect = higher value; concentration not given here
[9] = reducers of polyQ inclusions in PC12 cells, cell-based, NGF-treated PC12, GFPQ80 (AID 1614); conditions: PC12 NGF-treated GFP-polyQ80 inclusion reduction;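 note: lower means fewer inclusions and 0 means no inclusions at all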
[10] = circadian clock period modulators, cell-based, LOPAC library, luminescence reporter (AID 2774; call rule not given here;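 note: values are relative to mean of DMSO wells on each plate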); conditions: circadian reporter cells, at 7 µM, actives lie on both sides
[11] = system: Hepatitis C virus NS3 helicase; assay: HCV NS3 helicase inhibitors, primary screen, biochemical, fluorescence polarization, LOPAC1280 library (AID 687035; in the data active = inhibition above about 37%); conditions: Purified HCV NS3 helicase, Cy5-dT15 ssDNA binding fluorescence polarization; stronger effect = higher value; concentration not given here
[12] = Cy5 fluorescence quenching or enhancement artefacts, artefact control for HCV NS3 helicase inhibitor project, biochemical, LOPAC1280 (AID 687037; call rule not given here); conditions: Cy5-DNA-NS3h complex fluorescence interference counterscreen
[13] = growth inhibition of DIPG glioma cells, dose response, cell-based, JHH-DIPG-1, MIPE4.0, CellTiter-Glo, qHTS (AID 1347062; cut-off not given, nearly all actives have AC50 up to about 27 µM;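 for AC50: cells exposed to compound for two days before readout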); conditions: JHH-DIPG-1 viability, CellTiter-Glo ATP luminescence
[14] = viability loss in pontine glioma line – cell-based, SU-DIPG-XXV, MIPE5.0, CellTiter-Glo, qHTS, dose response (AID 1347065); conditions: CellTiter-Glo ATP luminescence;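 note: cells exposed to compound for 48 hours before ATP readout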
[15] = SU-DIPG-VI glioma cell viability, MIPE4.0 library, CellTiter-Glo luminescence, qHTS (AID 1347066; cut-off not given, nearly all actives have AC50 up to about 30 µM;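 note: cells exposed to compound for 48 hours before readout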); conditions: CellTiter-Glo ATP luminescence
[16] = phospholipid biosynthesis inhibitors in animal cells, primary screen, cell-based, LOPAC library, screen 4 (AID 1347384; call rule not given here); conditions: phospholipid biosynthesis inhibition screen, at 10 µM
[17] = LFS_MB_P medulloblastoma growth inhibition, cell-based, chromothripsis tumors, cisplatin or BGB combos (AID 1671449; in the data active = inhibition above about 80%;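 note: cells exposed for 96 hours; 0% = vehicle DMSO and 100% = killing by high DMSO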); conditions: LFS_MB_P medulloblastoma cells
[18] = ICB984 medulloblastoma cell growth inhibition, synergistic combos for chromothripsis tumors, cisplatin or BGB combos (AID 1671451; call rule not given here;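 note: cells exposed for 96 hours before readout; 0% = vehicle DMSO and 100% = killing by high DMSO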); conditions: ICB984 medulloblastoma cells, drug combinations, stronger effect = higher value

Chain of ATP-dependent translocase ABCB1 (Homo sapiens) (P08183 whole entry, looked up): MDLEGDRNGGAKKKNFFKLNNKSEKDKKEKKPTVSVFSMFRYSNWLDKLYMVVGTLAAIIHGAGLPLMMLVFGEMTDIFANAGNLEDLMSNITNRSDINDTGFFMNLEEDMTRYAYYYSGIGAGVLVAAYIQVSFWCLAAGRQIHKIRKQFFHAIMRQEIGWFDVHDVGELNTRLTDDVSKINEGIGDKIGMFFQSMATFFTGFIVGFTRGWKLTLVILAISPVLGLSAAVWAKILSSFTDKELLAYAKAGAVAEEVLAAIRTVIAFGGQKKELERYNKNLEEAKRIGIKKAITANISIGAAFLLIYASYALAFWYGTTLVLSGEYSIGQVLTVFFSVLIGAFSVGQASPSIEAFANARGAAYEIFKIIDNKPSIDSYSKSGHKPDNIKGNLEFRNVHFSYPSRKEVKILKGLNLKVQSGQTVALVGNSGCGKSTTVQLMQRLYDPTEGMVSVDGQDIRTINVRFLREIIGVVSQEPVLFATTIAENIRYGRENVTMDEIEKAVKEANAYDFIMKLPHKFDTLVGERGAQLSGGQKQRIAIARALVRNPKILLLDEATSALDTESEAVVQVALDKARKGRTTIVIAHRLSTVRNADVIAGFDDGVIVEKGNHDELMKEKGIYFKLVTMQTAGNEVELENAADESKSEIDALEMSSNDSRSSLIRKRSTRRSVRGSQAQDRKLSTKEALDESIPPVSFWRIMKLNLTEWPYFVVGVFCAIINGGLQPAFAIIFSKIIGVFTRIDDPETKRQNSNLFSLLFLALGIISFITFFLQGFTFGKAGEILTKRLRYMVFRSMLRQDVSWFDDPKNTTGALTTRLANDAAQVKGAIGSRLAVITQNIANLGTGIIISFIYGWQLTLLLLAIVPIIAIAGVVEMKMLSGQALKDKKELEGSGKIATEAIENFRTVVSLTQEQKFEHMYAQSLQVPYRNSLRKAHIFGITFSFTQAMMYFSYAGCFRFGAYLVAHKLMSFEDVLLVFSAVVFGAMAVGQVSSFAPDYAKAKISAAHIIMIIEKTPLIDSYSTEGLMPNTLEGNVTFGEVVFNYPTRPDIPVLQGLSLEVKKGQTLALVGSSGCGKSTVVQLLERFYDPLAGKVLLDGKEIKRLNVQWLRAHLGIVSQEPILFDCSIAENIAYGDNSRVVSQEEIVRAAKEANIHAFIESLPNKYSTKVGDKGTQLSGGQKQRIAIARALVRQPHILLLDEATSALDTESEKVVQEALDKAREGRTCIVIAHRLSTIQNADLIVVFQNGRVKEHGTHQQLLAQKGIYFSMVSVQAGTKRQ

CC[C@H](C)C(=O)O[C@H]1C[C@H](O)C=C2C=C[C@H](C)[C@H](CC[C@@H](O)C[C@@H](O)CC(=O)O)[C@H]21
inactive: remaining activity [1] 123% | outcome [3] | outcome [4] | outcome [5] | outcome [6] | outcome [7]
active: AC50 [2] 23.5 µM

Cn1c(=O)c2[nH]cnc2n(C)c1=O
-24.5% and 11.4% and -42.2%: inhibition ([18]; cisplatin combo, at 5 µM)
1.5: inclusion score [9]
-42.4% and 6.67% and -13.1%: inhibition ([18]; BGB IC40 combo, at 0.005 µM)
-28.1% and -16.1% and -10.3%: inhibition ([17]; measured here: combination with BGB IC40, at 0.05 µM)
-32.6% and -34.3% and -25.4%: inhibition ([17]; measured here: combination with BGB IC40, at 0.005 µM)
-29.5% and -23.4% and -59.1%: inhibition ([18]; cisplatin combo, at 0.5 µM)
-5.05% and -45.4% and 1.22%: inhibition ([18]; measured here: 5 uM single agent, at 5 µM)
-45.5% and -37.4% and -12%: inhibition ([18]; BGB IC40 combo, at 0.05 µM)
7.6% (inactive) and 62.3% (active): fluorescence slope change [8]
-5.83% and -14.3% and -19.1%: inhibition ([17]; measured here: combination with BGB IC20, at 0.005 µM)
-12.8% and -12% and -12.6%: inhibition ([17]; measured here: combination with cisplatin, at 5 µM, stronger effect = higher value)
-49.6% and -37.4% and -12%: inhibition ([18]; cisplatin combo, at 0.05 µM)
-1.06% and -2.94% and -4.47%: inhibition ([18]; BGB IC20 combo, at 0.005 µM)
57.5% and -49.4% and -30.2%: inhibition ([17]; measured here: combination with cisplatin, at 0.5 µM, stronger effect = higher value)
inactive: period change [10] 0.14 h | inhibition [11] -2% | fluorescence ratio (interference) [12] 0.9 | outcome [2] | outcome [3] | outcome [13] | outcome [4] | outcome [5] | outcome [14] | outcome [15] | outcome [6] | outcome [7] | outcome [16] | inhibition ([17]; at 0.5 µM, stronger effect = higher value) 15.2% and -21.4% and -26.2% | inhibition ([18]; at 0.5 µM) -27.5% and -16.4% and -30.3%

COc1cc([C@@H]2c3cc4c(cc3[C@H](O)[C@H]3COC(=O)[C@H]23)OCO4)cc(OC)c1OC
active: AC50 [2] 0.0417 µM | AC50 [13] 0.0743 µM | AC50 [5] 0.0295 µM | AC50 [14] 0.0468 µM | AC50 [6] 0.0295 µM | IC50 [7] 0.0525 µM
inactive: outcome [4]

CC(C)C1CCC(C(=O)N[C@H](Cc2ccccc2)C(=O)O)CC1 (stereo not given in full)
inactive: outcome [2] | outcome [3] | outcome [13] | outcome [4] | outcome [5] | outcome [14] | outcome [15] | outcome [6] | outcome [7]

CC1=C(C(=O)O)N2C(=O)[C@@H](NC(=O)[C@H](N)c3ccccc3)[C@H]2SC1
active: fluorescence slope change [8] 94.6%

CCCCCCCCCCC[C@@H](C[C@@H]1OC(=O)[C@H]1CCCCCC)OC(=O)[C@H](CC(C)C)NC=O
inactive: remaining activity [1] 84.7%

OCCN1C[C@H](O)[C@@H](O)[C@H](O)[C@H]1CO
inactive: outcome [2] | outcome [3] | outcome [13] | outcome [4] | outcome [14] | outcome [15] | outcome [6] | outcome [7]

c1ccc2c(CC3=NCCN3)cccc2c1
1.5: inclusion score [9]

CC(C)Oc1ccc2c(=O)c(-c3ccccc3)coc2c1
inactive: outcome [2] | outcome [3] | outcome [13] | outcome [4] | outcome [15] | outcome [6] | outcome [7]

CC(C)(C)NC[C@H](O)COc1nsnc1N1CCOCC1
inactive: remaining activity [1] 95.7%

CCCN(CCC)S(=O)(=O)c1ccc(C(=O)O)cc1
2: inclusion score [9]

C#C[C@]1(O)CC[C@H]2[C@@H]3CCC4=CC(=O)CC[C@@H]4[C@H]3CC[C@@]21CC
inactive: fluorescence slope change [8] -2.5% | outcome [2] | outcome [3] | outcome [13] | outcome [4] | outcome [15] | outcome [6] | outcome [7]

CC(=O)OCC(=O)[C@@]1(O)CC[C@H]2[C@@H]3CCC4=CC(=O)CC[C@]4(C)[C@H]3C(=O)C[C@@]21C
inactive: period change [10] -0.03 h | inhibition [11] -3% | fluorescence ratio (interference) [12] 0.9 | outcome [3] | outcome [13] | outcome [4] | outcome [14] | outcome [15] | outcome [6] | outcome [7] | outcome [16]

NC(N)=NC(=O)c1nc(Cl)c(N)nc1N
inactive: period change [10] 0.02 h | inhibition [11] 1% | fluorescence ratio (interference) [12] 0.9 | remaining activity [1] 101% | outcome [2] | outcome [13] | outcome [5] | outcome [14] | outcome [15] | outcome [6] | outcome [7] | outcome [16]
active: AC50 [3] 14.8 µM
2: inclusion score [9]

CCOC(=O)C1=C(COCCN)NC(C)=C(C(=O)OC)C1c1ccccc1Cl (stereo not given)
inactive: remaining activity [1] 107%

CC(=O)OCC(=O)[C@@]1(O)CC[C@H]2[C@@H]3CCC4=CC(=O)C=C[C@]4(C)[C@H]3[C@@H](O)C[C@@]21C
inactive: outcome [3] | outcome [13] | outcome [5] | outcome [14] | outcome [15] | outcome [6] | outcome [7]

Nc1nc2ccc(OC(F)(F)F)cc2s1
active: fluorescence slope change [8] 60.6% | IC50 [7] 20.9 µM
inactive: period change [10] 0.11 h | inhibition [11] -3% | fluorescence ratio (interference) [12] 0.9 | remaining activity [1] 83.1% | outcome [2] | outcome [3] | outcome [13] | outcome [5] | outcome [15] | outcome [16]
